An excerpt weighted towards active compounds, which were near 19% of everything screened.
IL-1B inflam inh: qHTS for Inhibitors of Inflammasome Signaling: IL-1-beta AlphaLISA Primary Screen; THP-1 LPS/ATP IL-1B secretion, AlphaLISA, 16 h; active compounds read low; activity change, % at 57.5 µM; actives 4.7% (n = 360,000); in the data active means activity change below about -50%; inconclusive means mostly about -30% to -49%
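THP-1 cells pretreated 1 hr with compounds (up to 57.5 uM final), then stimulated with LPS (250 ng/mL final) plus ATP (1.25 mM final); secreted IL-1B measured by AlphaLISA after 16 hr, decreased signal indicating inhibition.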
HT1080 IDH1KD tx: qHTS for induction of synthetic lethality in tumor cells producing 2HG: qHTS for the HT-1080-IDH1KD cell line | HT-1080 IDH1 knockdown viability, ATP luminescence, 48 h | Potency, µM (titrated, usually from 46.1 µM), inactives show at the top dose activity, negative = toxicity, most hits filed as cytotoxic | actives 2% (n = 360,000) | AID 686971, 2013;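 further: potency means the concentration at half of the fitted maximal effect; 0% = DMSO wells and -100% = cell-free medium wells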
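After a 2 h attachment period, IDH1KD HT-1080 cells took pin-transferred compound for 48 h at 37 °C; ATP-based luminescence after 10 min room-temperature reagent incubation reported viability.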
DT40 TDP1 CPT: qHTS for Inhibitors of human tyrosyl-DNA phosphodiesterase 1 (TDP1): qHTS in cells in presence of CPT; chicken DT40 Tdp1-/-;hTDP1 cells + 20 nM CPT, ATP luminescence, 48 h; Potency, µM (highest dose often 46.2 µM), inactives show at the top dose activity change, negative = growth inhibition, actives largely listed as inhibitors; actives 12% (n = 420,000); AID 686979, 2013; further: potency means the concentration at half of the fitted maximal effect; nearly all actives have a fitted effect of over 55% in size
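Chicken DT40 Tdp1-/- cells stably complemented with human TDP1 were seeded at 400 cells/well in medium containing 20 nM camptothecin, exposed to pin-transferred compounds, and grown at 37 °C for at least 48 hr. Viability was read as ATP luminescence.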
HT1080-NT tox: qHTS for induction of synthetic lethality in tumor cells producing 2HG: qHTS for the HT-1080-NT fibrosarcoma cell line; HT-1080-NT fibrosarcoma viability, CellTiter-Glo ATP luminescence, 48 h; actives 1.6% (n = 360,000); Potency, µM (doses to about 46.1 µM), without a hit: at the top dose activity, negative = less viability, actives largely listed as cytotoxic; AID 686970, 2013;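 further: NT is the 2HG producing partner of a matched IDH1 knockdown line; potency means the concentration at half of the fitted maximal effect; 0% = DMSO-treated cells and -100% = media-only wells without cells; nearly all actives have a fitted effect of over 55% in size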
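Luminescent CellTiter-Glo readout after 48 hours of compound exposure at 37 degrees C defined viability of HT-1080-NT cells. Activity was normalized to DMSO wells and cell-free media wells; concentration-response curves were fitted and assigned curve classes.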
DT40 TDP1 no CPT: qHTS for Inhibitors of human tyrosyl-DNA phosphodiesterase 1 (TDP1): qHTS in cells in absence of CPT; AID 686978, 2013; DT40 Tdp1-/- hTDP1 cells, no CPT, ATP luminescence, 48 h; Potency, µM (doses to about 46.2 µM), inactives show at the top dose activity change, negative = growth inhibition, hits mostly inhibitors; actives 15% (n = 420,000); further: potency means the concentration at half of the fitted maximal effect; nearly all actives have a fitted effect of over 55% in size
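Growth of hTDP1-complemented DT40 Tdp1-knockout cells is measured by ATP luminescence after at least 48 hr compound exposure at 37 °C, with DMSO substituting for the 20 nM CPT used in the parallel screen.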
An asterisk follows results filed as active. Unless noted, the call rests on the fitted dose curve; in most records, active means well fitted curve in the direction sought with a large enough effect; inconclusive means small, poorly fitted or top-dose-only effect, or another doubt; inactive means no such curve, though single readings can be large; an effect the other way counts as inactive or inconclusive. Unless noted, on the % scale 0 is the no-effect control and ±100 the full control effect.

What do the screens show for `CC1CCCN(C(=O)COC(=O)C2=COCCO2)C1` (stereo not drawn)?
IL-1B inflam inh: 20.9; HT1080 IDH1KD tx: 15.3%; DT40 TDP1 CPT: -24.4%; HT1080-NT tox: 7.6%; DT40 TDP1 no CPT: 1.6%

How did O=C(O)Cc1cc2ccccc2nc1C(=O)O do in these assays?
DT40 TDP1 CPT: -10.0%; DT40 TDP1 no CPT: -8.8%

What do the screens show for `O=C(Nc1ccc2nc(SCC(=O)N3CCc4ccccc43)sc2c1)c1ccccc1`?
DT40 TDP1 CPT: 5.8µM*; DT40 TDP1 no CPT: 2.31µM*

What do the screens show for `Cc1cccc(NC(c2cccc(Cl)c2)c2ccc3cccnc3c2O)n1` (stereo not drawn)?
DT40 TDP1 CPT: 5.17µM*; DT40 TDP1 no CPT: 5.17µM*

Results for CCN(CC)CCN(C(=O)c1ccc2c(c1)OCCO2)c1nc2cc(C)cc(C)c2s1 ?
IL-1B inflam inh: -57.2*; HT1080 IDH1KD tx: -16.6%; DT40 TDP1 CPT: 14.6µM*; HT1080-NT tox: -5.1%; DT40 TDP1 no CPT: inconclusive

How did Cc1ccc(-c2nc(Nc3ccc(N4CCOCC4)cc3)c3ccccc3n2)cc1 do in these assays?
HT1080 IDH1KD tx: 20.6µM*; DT40 TDP1 CPT: inconclusive; HT1080-NT tox: 18.4µM*; DT40 TDP1 no CPT: 23.1µM*

Results for CCOc1ccc(-c2nnc(-c3ccncc3)o2)cc1 ?
IL-1B inflam inh: -1.5; HT1080 IDH1KD tx: -7.9%; DT40 TDP1 CPT: 20.6µM*; HT1080-NT tox: 0.8%; DT40 TDP1 no CPT: inconclusive

What do the screens show for `CCC(=O)N1CCc2cc(S(=O)(=O)NC(Cc3ccccc3)C(=O)Nc3ccc(C)cc3)ccc21` (stereo not drawn)?
DT40 TDP1 CPT: 16.4µM*; DT40 TDP1 no CPT: inconclusive

How did CSc1cccc(NC(=O)CCCOc2cc(=O)n(C)c3ccccc23)c1 do in these assays?
IL-1B inflam inh: -19.3; HT1080 IDH1KD tx: -9.9%; DT40 TDP1 CPT: inconclusive; HT1080-NT tox: -0.3%; DT40 TDP1 no CPT: inconclusive

Results for c1ccc(-c2nc(NCCCn3ccnc3)c3oc4ccccc4c3n2)cc1 ?
IL-1B inflam inh: -78.8*; HT1080 IDH1KD tx: inconclusive; DT40 TDP1 CPT: inconclusive; HT1080-NT tox: inconclusive; DT40 TDP1 no CPT: inconclusive

Results for O=C1c2ccccc2C(O)(c2ccccc2)N1c1ccc([N+](=O)[O-])cc1Cl (stereo not drawn) ?
IL-1B inflam inh: 10.2; HT1080 IDH1KD tx: 0.2%; DT40 TDP1 CPT: -7.6%; HT1080-NT tox: 0.8%; DT40 TDP1 no CPT: -19.4%

What do the screens show for `C[C@H]1CN([C@@H](C)CO)S(=O)(=O)c2ccc(Br)cc2O[C@H]1CN(C)C(=O)Cc1ccccc1`?
IL-1B inflam inh: -5.1; HT1080 IDH1KD tx: 7.7%; DT40 TDP1 CPT: inconclusive; HT1080-NT tox: 1.0%; DT40 TDP1 no CPT: inconclusive

Results for CCN(CC)c1ccc(/C=N/n2nnnc2N)c(O)c1 ?
IL-1B inflam inh: 11.7; HT1080 IDH1KD tx: -22.8%; DT40 TDP1 CPT: 14.6µM*; HT1080-NT tox: -0.6%; DT40 TDP1 no CPT: 16.4µM*

What do the screens show for `CNCc1ccccc1Sc1cccc2ccccc12`?
IL-1B inflam inh: -55.3*; HT1080 IDH1KD tx: -26.2%; DT40 TDP1 CPT: 23.1µM*; HT1080-NT tox: -14.3%; DT40 TDP1 no CPT: 23.1µM*

What do the screens show for `COc1ccc2nc(Nc3nc(C)c(CCC(C)C)c(=O)[nH]3)nc(C)c2c1`?
IL-1B inflam inh: inconclusive; HT1080 IDH1KD tx: 14.0%; DT40 TDP1 CPT: inconclusive; HT1080-NT tox: 12.1%; DT40 TDP1 no CPT: 18.4µM*

How did COc1ccc(Oc2c(C=O)c3ccccc3n2C)cc1 do in these assays?
IL-1B inflam inh: inconclusive; HT1080 IDH1KD tx: -18.5%; DT40 TDP1 CPT: inconclusive; HT1080-NT tox: -16.9%; DT40 TDP1 no CPT: inconclusive

Results for Cc1ccc(C(=O)c2cn(Cc3cc(C)ccc3C)c3nc(C)ccc3c2=O)cc1 ?
DT40 TDP1 CPT: inconclusive; DT40 TDP1 no CPT: 20.6µM*

What do the screens show for `CCOC(=O)[C@]12CCC=C1N(Cc1ccccc1)C(=O)[C@H](CC(=O)NCc1cccc(C(F)(F)F)c1)C2`?
IL-1B inflam inh: inconclusive; HT1080 IDH1KD tx: inconclusive; DT40 TDP1 CPT: inconclusive; HT1080-NT tox: inconclusive; DT40 TDP1 no CPT: 23.1µM*

How did Cc1cc(C)n(-c2ccc3cccc(NS(C)(=O)=O)c3n2)n1 do in these assays?
IL-1B inflam inh: 213.7; HT1080 IDH1KD tx: inconclusive; DT40 TDP1 CPT: 5.17µM*; HT1080-NT tox: inconclusive; DT40 TDP1 no CPT: 5.8µM*

What do the screens show for `COc1cc(-c2cc(OC)c3c(C)oc(C)c3c(=O)c2)ccc1OC(=O)c1ccccc1Cl`?
DT40 TDP1 CPT: 5.8µM*; DT40 TDP1 no CPT: 4.61µM*

What do the screens show for `Cc1cc(OCC(=O)Nc2ccncc2)cc(C)c1Br`?
IL-1B inflam inh: -50.3*; HT1080 IDH1KD tx: 10.3µM*; DT40 TDP1 CPT: inconclusive; HT1080-NT tox: -23.5%; DT40 TDP1 no CPT: inconclusive

How did C=Cc1ccc(CSc2nc(-c3ccc(OC)cc3)nc3c2Cc2c(CO)cnc(C)c2O3)cc1 do in these assays?
DT40 TDP1 CPT: 5.8µM*; DT40 TDP1 no CPT: 5.17µM*

Results for O=C(Nc1ccccc1C(=O)O)c1cc(S(=O)(=O)N2CCCCC2)c(Cl)cc1Cl ?
IL-1B inflam inh: 27.5; HT1080 IDH1KD tx: -1.0%; DT40 TDP1 CPT: 23.1µM*; HT1080-NT tox: -3.1%; DT40 TDP1 no CPT: 11.6µM*

What do the screens show for `C1=Cc2ccccc2/C1=C/c1ccc2c(c1)OCO2`?
DT40 TDP1 CPT: -13.2%; DT40 TDP1 no CPT: -20.7%

What do the screens show for `Cc1c(O)c2c(c(C(=O)/C=C/c3ccccc3)c1O)OC(C)(C)C=C2`?
DT40 TDP1 CPT: inconclusive; DT40 TDP1 no CPT: 11.2µM*

Results for CCOc1ccc(CCNC(=O)Cn2nc(C)c3c(C)n(-c4ccccc4)nc3c2=O)cc1OCC ?
IL-1B inflam inh: -1.8; HT1080 IDH1KD tx: 5.3%; DT40 TDP1 CPT: inconclusive; HT1080-NT tox: -9.8%; DT40 TDP1 no CPT: inconclusive

Source: PubChem BioAssay
